# Source: PubChem BioAssay
# TGFb inhibitor: blocks TGF-b signaling | Potency, µM (series often up to 46.1 µM), without a hit: top-dose activity, negative = inhibition, most hits filed as inhibitors | HepG2 CAGA-GFP TGF-b/SMAD3 reporter, GFP fluorescence, 18 h; TGF-beta stimulated, 500 pg/mL final | AID 588855 | hit rate 1.2% among 410,000; further: on the % scale 0 is the no-effect control and ±100 the full control effect; nearly all actives have a fitted effect of over 65% in size
#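 First, reporter cells (HEPG2 CAGA-GFP) rested 2 h at 37 degrees C. Next, compounds were pinned in and TGF-beta added to 500 pg/mL final. After 18 h, GFP was imaged per cell and summed per well.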
# DT40 TDP1 CPT: DT40-hTDP1 cell growth loss with CPT; Potency, µM (top dose mostly 46.2 µM), without a hit: top-dose activity change, negative = growth inhibition, actives largely listed as inhibitors; hit rate 12% among 420,000; chicken DT40 Tdp1-/-;hTDP1 cells + 20 nM CPT, ATP luminescence, 48 h; further: on the % scale 0 is the no-effect control and ±100 the full control effect; nearly all actives have a fitted effect of over 55% in size
#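 Chicken DT40 Tdp1-/- cells complemented with human TDP1, 400 cells/well, exposed to compounds plus 20 nM camptothecin for at least 48 h at 37 C; viability read as ATP content by CellTiter-Glo luminescence.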
# DT40 TDP1 no CPT: qHTS for Inhibitors of human tyrosyl-DNA phosphodiesterase 1 (TDP1): qHTS in cells in absence of CPT | DT40 Tdp1-/- hTDP1 cells, no CPT, ATP luminescence, 48 h | Potency, µM (highest dose often 46.2 µM), for inactives: top-dose activity change, negative = growth inhibition, actives largely listed as inhibitors | hit rate 15% among 420,000 | AID 686978, 2013; further: on the % scale 0 is the no-effect control and ±100 the full control effect; nearly all actives have a fitted effect of over 55% in size
#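 No-CPT arm: Tdp1-/-;hTDP1 DT40 cells (400/well) plus compounds, incubated ≥48 hr at 37 °C. Readout CellTiter-Glo luminescence.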
# HT1080 IDH1KD tx: HT-1080 IDH1 knockdown cell toxicity (counter line); HT-1080 IDH1 knockdown viability, ATP luminescence, 48 h; hit rate 2% among 360,000; Potency, µM (series often up to 46.1 µM), for the others: at the highest dose activity, negative = toxicity, usual class: cytotoxic; AID 686971;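 further: 0% = DMSO wells and -100% = cell-free medium wells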
#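 CellTiter-Glo luminescence after 48 h compound exposure at 37 degrees C of IDH1-knockdown HT-1080 cells in 5% FBS RPMI. %Activity scaled between DMSO wells and cell-free media wells, with curves fitted and assigned curve classes.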
# HT1080-NT tox: kills 2HG-producing HT-1080-NT fibrosarcoma cells; HT-1080-NT fibrosarcoma viability, CellTiter-Glo ATP luminescence, 48 h; Potency, µM (top dose mostly 46.1 µM), inactives show top-dose activity, negative = less viability, actives largely listed as cytotoxic; hit rate 1.6% among 360,000; AID 686970;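 further: NT is the 2HG producing partner of a matched IDH1 knockdown line; 0% = DMSO-treated cells and -100% = media-only wells without cells; nearly all actives have a fitted effect of over 55% in size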
#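 Luminescent CellTiter-Glo readout after 48 hours of compound exposure at 37 degrees C defined viability of HT-1080-NT cells. Activity was normalized to DMSO wells and cell-free media wells; concentration-response curves were fitted and assigned curve classes.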
# HepG2 viability: counter-screen for TGF-b inhibitors: cytotoxicity in HepG2 cells; HepG2 CAGA-GFP viability, ATP luminescence, 18 h; Potency, µM (top dose mostly 46.1 µM), without a hit: at the top dose activity change, negative = cytotoxicity, actives largely listed as cytotoxic; hit rate 0.76% among 410,000
#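 HepG2 CAGA-GFP cells (1000/well, DMEM with 1% FBS) received compound, then TGF-beta at 500 pg/mL final, and were incubated 18 hours at 37 degrees C. Viability was read by CellTiter-Glo luminescence. Media-only wells were set as complete cell-killing and DMSO as no toxicity.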
# * hit, by the source's call; u = inconclusive; x = no result shown; ! = not confirmed by another sample; [ ] = dose if it differs, or a comment. Hits are enriched below; roughly 17% of the tested compounds scored in any of these assays. The call rests on the fitted dose curve; in most records, active means well fitted curve in the direction sought with a large enough effect; inconclusive means small, poorly fitted or top-dose-only effect, or another doubt; inactive means no such curve, though single readings can be large; an effect the other way counts as inactive or inconclusive. Potency means the concentration at half of the fitted maximal effect.
SMILES,TGFb inhibitor,DT40 TDP1 CPT,DT40 TDP1 no CPT,HT1080 IDH1KD tx,HT1080-NT tox,HepG2 viability
CCCCN(CC)CCNC(=O)c1cc2c(-c3ccccc3F)nn(C)c2s1,u,16µM*,u,u,u,-32%
O=C(CSc1nc2ccccc2c(=O)n1-c1ccccc1)c1c[nH]c2ccccc12,-25%,6.5µM*,6.5µM*,-4%,-2%,-1%
COc1ccc(OC)c(-c2cc(Cl)c3c(c2)CC(CNC(=O)c2cnn4cccnc24)O3)c1 (configuration not stated),x,19%[9.04 µM],-15%,x,x,x
CCN(CC)CCOc1ccc(/C(=C(\Cl)c2ccccc2)c2ccccc2)cc1,u,u,15µM*!,15µM*,4.6µM*,-103%
COc1ccc([N+](=O)[O-])cc1/C=N/NC(=O)/C(=C\c1cccs1)NC(=O)c1ccccc1,-1%,u,21µM*,1%,-8%,-11%
Fc1ccc(-c2csc3ncnc(Cl)c23)cc1,-14%,u,u,3%,6%,-8%
O=[N+]([O-])c1ccc(Oc2ccc(S(=O)(=O)N3CCCCC3)cc2)cc1,-2%,16µM*,15µM*,8%,1%,1%
COc1cc(C2Nc3ccc4ccccc4c3C3=C2C(=O)CC(C)(C)C3)ccc1OC(C)C(=O)O (configuration not stated),0%,-22%,26%,1%,4%,6%
COc1cc(C2C=C(c3cccs3)Nc3ncnn32)cc(OC)c1OC (configuration not stated),55%,0.82µM*,0.65µM*,u,u,1%
COc1ccc(-c2ccc(N(C)C)cc2)cc1[C@H]1[C@H]2C=CC[C@@H](C)[C@@H]2C(=O)N1Cc1ccccc1,u,12µM*,8.2µM*,8%,10%,1%
CCOc1ccc(CNc2cc(C)nc3nc(-c4cccc(C)c4)nn23)cc1OC,x,u,18µM*,x,x,-60%
O=C(NCCn1cc(SCc2ccc(F)cc2)c2ccccc21)c1ccccc1F,u,u,16µM*,u,u,-23%
O=C(COC(=O)c1cc(Br)c(Br)s1)NCCC1=CCCCC1,-38%,23µM*,21µM*,-6%,-12%,-4%
COc1ccc2c(c1)CC(C(=O)Nc1ccc(Br)c(C)c1)CO2 (configuration not stated),0%,-30%,u,x,x,-9%
CCOc1cccc(CNCCO)c1OCc1ccc(Cl)cc1,-16%,u,u,-22%,-23%,-32%
Cc1c(C(=O)Nc2ccc(F)cc2)oc2ccc(S(=O)(=O)N3CCCCCC3)cc12,-4%,18µM*,18µM*,x,x,-8%
Cc1cc(C)n(C(C)CC(=O)Nc2ccc(Cl)cc2C)n1 (configuration not stated),2%,-26%,u,x,x,3%
O=C1CCC/C1=c1\s/c(=C/c2cccnc2)c(=O)n1-c1ccccc1,1%,u,u,-1%,2%,-4%
N#C/C(=C\c1ccc[nH]1)C(=O)Nc1ccccc1[N+](=O)[O-],4%,14%,12%,-28%,-22%,2%
CCCn1c2ccccc2c2nnc(SC(CC)C(=O)Nc3cc(C)on3)nc21 (configuration not stated),-1%,u,29µM*,-13%,-13%,-6%
Cn1c(/C=C/c2ccc(Br)cc2)c([N+](=O)[O-])c(=O)n(C)c1=O,u,8.2µM*,12µM*,13µM*,u,-63%
Cc1cc2ccccn2c1C(=O)c1ccc([N+](=O)[O-])o1,11µM*,23µM*,18µM*,16µM*,u,11µM*
COC(=O)c1ccccc1NC(=O)c1ccc(-c2nc(CSc3ccc(C)cc3)c(C)o2)cc1,-14%,-9%,0%,x,x,-19%
CCN(CC(=O)Nc1ccc(NC(C)=O)cc1)C(=O)CSCc1c(C)noc1C,2%,4%,-9%,10%,13%,2%
COc1ccc(N2CCN(CCCNC(=O)Cn3c(-c4cccs4)cc4ccccc43)CC2)cc1,u,18µM*,23µM*,x,x,-67%
SMILES,TGFb inhibitor,DT40 TDP1 CPT,DT40 TDP1 no CPT,HT1080 IDH1KD tx,HT1080-NT tox,HepG2 viability
COc1ccccc1NC(=O)N(Cc1ccco1)Cc1cc2c(C)ccc(C)c2[nH]c1=O,-4%,1%,-3%,12%,15%,0%
Cc1ccc(C)c(NC(=O)c2cnn(-c3cccc(F)c3)c2C2CCN(C(=O)OC(C)(C)C)CC2)c1,u,u,23µM*,x,x,-45%
O=S(=O)(Nc1cc(Br)cc2cccnc12)c1ccccc1,8.9µM*,x,x,x,x,1%
Cc1cc(O)c(C)c2c1CC[C@H]1[C@H](C)C(=O)O[C@H]21,x,4%[9.04 µM],-16%[9.04 µM],x,x,x
COc1ccc(/C=C(/C(=O)c2cccs2)N2C=CC=CC2=C(C#N)C#N)cc1,u,1.2µM*,1.2µM*,u,u,11µM*
O=[N+]([O-])c1cc(-n2cccc2)ccc1N1CCOCC1,u,5%,u,13%,8%,-9%
COC(=O)c1cccc(NC2CC(=O)N(c3ccc(OC)c(OC)c3)C2=O)c1 (configuration not stated),-9%,23%,4%,1%,-2%,5µM*
COc1ccc(-c2csc(C(O)c3ccc(F)c(OC)c3)n2)cn1 (configuration not stated),17%,16µM*,23µM*,-29%,-24%,-15%
O=C(NCCCN1CCOCC1)NC1CCCCC1,10%,-5%,u,-4%,-2%,3%
COc1ccc(N2CCN(CCCNC(=O)c3cc4sccc4n3C)CC2)cc1,13%,-27%,u,u,u,-18%
O=C(Nc1ccon1)C1CCN(S(=O)(=O)c2cccs2)CC1,-11%,u,23µM*,-2%,-5%,-3%
